Compound activity as filed in PubChem.
RORg inh: inhibitors of mouse ROR gamma transcriptional activity | hit rate 5.4% among 310,000 | Potency, µM (top dose mostly 53.6 µM), for the others: at the top dose activity change, negative = inhibition, most hits filed as inhibitors | Drosophila S2 Gal4-RORgamma UAS-luciferase reporter, 20 h | P51450 | AID 2551; further: potency means the concentration at half of the fitted maximal effect; nearly all actives have a fitted effect of over 60% in size
Target sequence (P51450 whole entry, looked up, the tested form may be a part): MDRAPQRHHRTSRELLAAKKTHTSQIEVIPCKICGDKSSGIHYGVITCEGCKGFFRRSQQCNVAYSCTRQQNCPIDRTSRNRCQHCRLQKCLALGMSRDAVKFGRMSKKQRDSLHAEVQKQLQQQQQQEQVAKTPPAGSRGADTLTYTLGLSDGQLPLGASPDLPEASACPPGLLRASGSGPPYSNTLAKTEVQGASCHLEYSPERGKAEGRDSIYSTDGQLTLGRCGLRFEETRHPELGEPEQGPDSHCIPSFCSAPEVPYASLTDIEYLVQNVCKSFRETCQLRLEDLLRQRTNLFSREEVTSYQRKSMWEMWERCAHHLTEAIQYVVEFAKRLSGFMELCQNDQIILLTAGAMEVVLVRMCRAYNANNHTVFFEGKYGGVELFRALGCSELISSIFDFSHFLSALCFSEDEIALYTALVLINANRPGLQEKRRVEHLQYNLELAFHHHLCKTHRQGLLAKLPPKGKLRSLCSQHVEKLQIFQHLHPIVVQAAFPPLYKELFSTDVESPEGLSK
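Luminescence from a UAS-regulated Photinus luciferase reporter in stably transfected Drosophila Schneider cells is measured; decreased signal marks ROR gamma inhibition. Fusion expression is induced by 700 uM copper sulfate for 20 hr.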
TSHR antag: human thyrotropin receptor antagonism; TSHR-expressing cells, TSH-stimulated cAMP HTRF, 2 h; hits give low values; activity change, negative = inhibition, % at 11.5 µM; hit rate 0.2% among 330,000; AID 504810;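 active means activity change below a set negative limit, meaning inhibition stronger than a set level, cut at about -70% in these data; inconclusive means activity change between two set negative limits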
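Competitive HTRF cAMP read-out (cryptate anti-cAMP antibody, cAMP-d2; 30 min, room temperature) in freshly harvested TSHR cells. Compounds added before TSH at EC80 (4nM final), followed by 2 hours' incubation at 37 deg C.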
ELG1 DNA repair: blocks ELG1-dependent DNA repair in HEK293T cells; hit rate 2.3% among 330,000; HEK293T ELG1-luciferase reporter, luminescence, 16 h; DNA damage induced by 5-fluorouridine; Potency, µM (titrated, usually from 46.1 µM), for inactives: at the top dose activity change, negative = inhibition, most hits filed as inhibitors; further: potency means the concentration at half of the fitted maximal effect; nearly all actives have a fitted effect of over 55% in size
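HEK293T cells expressing luciferase-tagged ELG1 (2,000/well) received 5-Fluorouridine plus compound or DMSO for 16 hr at 37 °C. Luciferase was read by ONE-Glo luminescence after 30 min at room temperature.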
B2AR arrestin: agonists driving beta-arrestin recruitment to human beta2-adrenergic receptor; Potency, µM (series often up to 46.1 µM), inactives show at the highest dose activation, hits mostly activators; AID 492947; beta-arrestin recruitment to beta2AR, cell-based reporter; hit rate 0.02% among 330,000; P07550;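 further: potency means the concentration at half of the fitted maximal effect; 0% = DMSO controls and full agonism = EC100 isoproterenol or metaproterenol; nearly all actives have a fitted effect of over 65% in size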
Gal4-VP16 FLuc: Gal4-VP16 reporter inhibition counter-screen; Potency, µM (top dose mostly 53.6 µM), for the others: at the highest dose activity, negative = inhibition, most hits filed as inhibitors; Drosophila S2 Gal4-VP16 UAS-luciferase, luminescence, 20 h; hit rate 3.5% among 310,000; AID 2546;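 further: Gal4-VP16 expression switched on by copper sulfate through the metallothionein promoter; potency means the concentration at half of the fitted maximal effect; nearly all actives have a fitted effect of over 50% in size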
Active calls of the source: *; ? = inconclusive; . = no result given; [ ] = another dose, or the depositor's remark. Compounds with a hit are over-represented: about 7.5% of the library has one in this group of screens. Unless noted, the call rests on the fitted dose curve; in most records, active means well fitted curve in the direction sought with a large enough effect; inconclusive means small, poorly fitted or top-dose-only effect, or another doubt; inactive means no such curve, though single readings can be large; an effect the other way counts as inactive or inconclusive. Unless noted, on the % scale 0 is the no-effect control and ±100 the full control effect.

SMILES	RORg inh	TSHR antag	ELG1 DNA repair	B2AR arrestin	Gal4-VP16 FLuc
Cc1ccccc1NC(=O)c1nc[nH]c1C(=O)NCc1ccccc1	2.8µM*	-18	?	-1%	5µM*
CCOC(=O)CSc1nc2ccc(N3CCOCC3)cc2c(=O)n1Cc1ccccc1	13µM*	2	?	0%	?
CN1CCN(c2ncncc2-c2ccccc2Cl)CC1	-2%	.	.	.	12%
COc1c(C)cc(C(=O)C2CCCN(Cc3cnc(N4CCOCC4)s3)C2)cc1C (stereo unspecified)	0%	3	21µM*	0%	2%
c1ccc2c(c1)[nH]c1c(NCC3CCCO3)ncnc12 (stereo unspecified)	?	-10	15µM*	0%	?
O=C(OCC(=O)N(CCc1ccccc1)Cc1ccccc1)c1cc(S(=O)(=O)N2CCOCC2)ccc1F	.	-7	-23%	0%	.
C[C@@H](O)CCC[C@H](O)/C=C/[C@@H]1[C@@H](C/C=C\CCCC(=O)O)[C@@H](O)C[C@H]1O	-3%	.	.	.	1%
COc1cc(OC)c([C@@H]2O[C@H](CO)[C@@H](O)[C@H](O)[C@H]2O)c(OC)c1	21%	.	.	.	-4%
CSc1ncc(CN2CCC(C(=O)Nc3cccc(-c4cscn4)c3)CC2)cn1	25%	2	23µM*	0%	-4%
CC(=O)Nc1ccc(/C=N/Nc2nncc3ccccc23)cc1	-18%	9	?	0%	-17%
CCC/C=C(\CCC)C(NS(=O)(=O)c1ccc(C(F)(F)F)cc1)c1ccc(-c2ccccc2)cc1 (stereo unspecified)	-34%	.	.	.	4%
COc1ccc(-c2csc(NC(=O)c3ccc(S(=O)(=O)N4CCc5ccccc5C4)cc3)n2)cc1	-10%	-2	?	-1%	-11%
COc1ccc(-c2n[nH]c(=S)n2-c2ccc(C)cc2)cc1OC	16µM*	-8	17%	0%	?
CCOc1ccc2[nH]c3c(NCCO)ncnc3c2c1	3%	0	29%	0%	-4%
O=C(ONC1=NCCCCC1)c1ccc([N+](=O)[O-])cc1	10µM*	-5	15%	-1%	-13%
COc1cccc(Nc2ncc3nc(-c4ccccc4)c(=O)n(C)c3n2)c1	-7%	.	.	.	4%
CCCCCCC(C)NC(=S)Nc1cc(S(=O)(=O)N(C)C)ccc1C (stereo unspecified)	13µM*	7	-22%	0%	?
CSc1cccc(NC(=S)N(Cc2ccc(C)cc2)Cc2cccnc2)c1	5µM*	-8	?	0%	?
Cc1ccc(S(=O)(=O)N(C(=O)c2ccncc2)c2ccc(OC(=O)c3ccncc3)c3ccccc23)cc1	13µM*	-9	18µM*	0%	?
COc1ccc(CNc2nc3ccccc3n2CCN2CCCCC2)c(OC)c1	13µM*	-6	-14%	-1%	-22%
CCn1c(SCc2ccc(C#N)cc2)nnc1-c1ccc(S(=O)(=O)N2CCCCC2)cc1	31%	28	10µM*	-1%	-14%
COc1ccc(-c2nnc(NC(=O)c3ccc4c(c3)OCCO4)o2)cc1	1.1µM*	-95*	-1%	-1%	1.3µM*
Cc1ccc2[nH]c(=O)c3cc(C(=O)N(C)c4ccccc4C)sc3c2c1	-24%	-10	?	-1%	-6%
COc1cc(OC)cc(-c2sc3ccccc3c(=O)c2I)c1	43%	.	.	.	-7%
Cc1cccc(C)c1Nc1c(-c2ccccn2)nc2ccccn12	11µM*	-17	?	?	-9%
SMILES	RORg inh	TSHR antag	ELG1 DNA repair	B2AR arrestin	Gal4-VP16 FLuc
CCN1C(=O)c2cccc3c(S(=O)(=O)N(C(=O)c4cccnc4)c4ccc(OC)cc4)ccc1c23	-36%	3	-24%	-1%	?
CC(=O)N(Cc1nc2sc(C)c(C)c2c(=O)[nH]1)C1CCCC1	10µM*	-5	-8%	-1%	?
O=C(O)CCC1CCCC1	-13%	.	.	.	-8%
COC(C1CCCCC1)C(C)C(OCc1cccc(Br)c1)C(C)CO (stereo unspecified)	7%[10 µM]	.	.	.	-1%[10 µM]
CSCCC(/C(O)=C(\C#N)c1nc2ccccc2[nH]1)N1C(=O)c2ccccc2C1=O (stereo unspecified)	11µM*	-9	-11%	0%	18µM*
CC(C)(C)OC(=O)N1CCN(c2ccc(NC(=O)c3ccco3)cc2)CC1	7%	2	?	0%	-5%
O=C(N[C@@H](Cc1ccccc1)C(=O)N1CCN(S(=O)(=O)c2ccc(F)cc2)CC1)c1ccco1	.	-6	-6%	0%	.
COc1cccc(NC(=O)C2CCN(S(=O)(=O)c3ccc4c(c3)NC(=O)CO4)CC2)c1	38%	-6	-8%	0%	0%
O=C1C2C3C=CC(C3)C2C(=O)N1c1cccc(-c2nc3ccccc3o2)c1 (stereo unspecified)	20%	7	10%	0%	23%
CC(C)(C)S(=O)(=O)/C(C#N)=N/Nc1ccc(C#N)cc1	?	-15	18µM*	0%	-12%
O=C(COc1ccc2ccccc2c1)Nc1nccs1	10µM*	-10	?	-1%	16µM*
COc1ccc(OC)c(/C=N/n2c(COc3ccccc3)n[nH]c2=S)c1	?	2	2%	0%	-16%
ClCc1nnc(-c2cc3c(s2)CCCC3)o1	6.3µM*	12	?	0%	?
Cc1onc(-c2c(F)cccc2Cl)c1C(=O)NC(=S)NC1CCSC1=O (stereo unspecified)	7.1µM*	2	-12%	-1%	7.1µM*
O=C(O)CCCC(=O)Nc1ccc(OCc2nc3ccccc3s2)cc1	9%	-2	?	0%	18%
FC(F)(F)c1ccccc1NC(=S)N1CCCC1	-22%	12	-5%	0%	9%
COCCNC(=O)C1(CC(C)C)C=CCN1C(=O)OC (stereo unspecified)	33%	.	.	.	28%
CCn1c(/C=C/c2c(C)n(CC)c3ccccc23)nc2ccccc2c1=O	17%	-2	8%	-1%	-1%
COc1ccccc1NC(=O)C(C)Sc1nc2ccccc2c(=O)n1CC1CCCO1 (stereo unspecified)	.	-14	-1%	0%	.
C=CC[C@H](CC(=O)N(CCO)Cc1ccccc1)C(=O)N[C@@H](COC(=O)[C@H](CC=C)CC(=O)OC(C)(C)C)Cc1c[nH]c2ccccc12	.	-12	23µM*	0%	.
O=C1CNC(=S)N1C1CCCCCC1	11µM*	-6	14%	0%	-24%
